Each structure is given as a SMILES string. Inconclusive results are not listed. Active and inactive are the calls of the source. Unless noted, calls come from the whole dose curve; as a rule, active = well fitted curve in the direction sought with a large enough effect; inconclusive = small, poorly fitted or top-dose-only effect, or another doubt; inactive = no such curve, though single readings can be large; an effect the other way counts as inactive or inconclusive.

Assay [1] has as its target Cytochrome P450 3A4 (Homo sapiens) (UniProt P08684). In words: qHTS Assay for Inhibitors and Substrates of Cytochrome P450 3A4 (AID 884). For activity change, negative = inhibition: % is set by controls: 0 for no effect and ±100 for the full control effect. Note: nearly all actives have a fitted effect of over 50% in size. Note: potency is the fitted concentration of half-maximal effect. Put shortly:
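20 nM human CYP3A4 with 25 uM Luciferin-PPXE (at KM) in 200 mM KPO4, preincubated 10 min with compound; NADPH regeneration started a 60 min RT reaction. Luciferin detected by luminescence, normalized to 57 uM ketoconazole as full inhibition.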
For orientation: In qHTS, concentration-response curves come from the screen itself.

For assay [2] the target is unchanged. The experiment in a line: qHTS Assay for Activators of Cytochrome P450 3A4 (AID 885). Note: nearly all actives have a fitted effect of over 65% in size. In short, it runs like this: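 Human CYP3A4 (20 nM) with Luciferin-PPXE at 25 uM (its KM) in 200 mM KPO4; 10 min compound preincubation, then NADPH regeneration and 60 min reaction at RT. Luciferin read by luminescence; normalized to 57 uM ketoconazole full inhibition.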
Assay [3] in a line: Confirmation and Secondary Assay for Modulators of Hemoglobin Beta Chain Splicing at IVS2 654 locus (AID 910).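 Note: per-well total GFP intensity by laser scanning cytometry after 2-day treatment; % of control where 0% means no effect.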 In short, it runs like this: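 HeLa cells stably carrying EGFP interrupted by mutant beta-globin IVS2-654 intron (CMV-driven) were treated with compound for 2 days at 37C; corrected splicing was scored as total peak GFP intensity per well (488 nm excitation, 500-520 nm emission).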

A short description of assay [4]: Confirmation and Secondary Assay for Modulators of Hemoglobin Beta Chain Splicing at IVS2 705 locus (AID 930).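 Note: HeLa cells stably expressing the EGFP-705 splicing reporter; GFP fluorescence per well restored by corrected splicing of the IVS2-705 intron in EGFP; % of control where 0% means no effect.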 In short, it runs like this:
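Fluorescence gain (488 nm laser, 500-520 nm PMT) reflects restored correct splicing of a mutant IVS2-705 intron inside EGFP in stably transfected HeLa cells after 2-day compound treatment.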

The nature of assay [5]: qHTS Assay for Lipid Storage Modulators (AID 1519; calls by dose curve; note: potency is the fitted concentration of half-maximal effect; for activity change, negative = inhibition: % is set by controls: 0 for no effect and ±100 for the full control effect). To be noted: Drosophila S3 cells, BODIPY lipid droplet/cell ratio, laser cytometry, cells loaded with oleic acid; for activity change, negative = inhibition: at 57.5 µM (top of the series). Put shortly: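 Cells seeded at 5,000 per well were treated with compounds over a concentration series and loaded with oleic acid (400 uM, as added). Lipid droplet fluorescence (488 nm excitation, 500-530 nm channel) was read by laser-scanning cytometry and normalized to 20 uM Triacsin C.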

Setting [6] is: measured here: cell count channel max response.
The mark [7] stands for this setting: measured here: lipid channel max response.

Chain of Cytochrome P450 3A4 (Homo sapiens) (P08684 whole entry, looked up): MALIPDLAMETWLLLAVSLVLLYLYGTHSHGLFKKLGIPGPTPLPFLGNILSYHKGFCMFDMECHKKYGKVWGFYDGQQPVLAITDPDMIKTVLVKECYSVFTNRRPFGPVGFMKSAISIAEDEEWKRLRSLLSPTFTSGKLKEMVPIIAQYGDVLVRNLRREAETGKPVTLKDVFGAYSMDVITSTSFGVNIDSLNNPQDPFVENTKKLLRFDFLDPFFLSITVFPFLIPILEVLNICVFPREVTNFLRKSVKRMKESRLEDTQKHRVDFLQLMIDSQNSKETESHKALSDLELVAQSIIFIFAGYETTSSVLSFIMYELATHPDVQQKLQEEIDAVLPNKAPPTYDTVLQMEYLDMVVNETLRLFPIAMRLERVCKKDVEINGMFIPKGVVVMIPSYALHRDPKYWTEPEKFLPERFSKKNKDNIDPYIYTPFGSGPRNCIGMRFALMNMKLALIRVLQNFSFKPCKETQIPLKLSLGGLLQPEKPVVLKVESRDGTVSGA

In the case of `CC1=CCc2c(cc3oc(C)cc(=O)c3c2O)OC1`, the Potency in assay [1] is 25.1 µM (active). Further, the Potency result in assay [2], in assay [3] and in assay [4] was “inactive” each time. Also, the activity change, negative = inhibition in assay [5] was 15.7% (inactive). For the same compound, the max response is 14.5% in assay [5] (setting [6]) and 19.5% in assay [5] (setting [7]).

As to `COC(=O)CC1C(C)(C)C(OC(C)=O)C2[C@H](OC(C)=O)[C@]34O[C@]2(O)[C@]1(C)C3CC[C@]1(C)C4=CC(=O)OC1c1ccoc1` (some centres undefined), the Potency in assay [1] is 2 µM (active); in assay [5] it was 15.8 µM (active). Also, the Potency result in assay [2], in assay [3] and in assay [4] was “inactive” each time. Also, the max response in assay [5] (setting [6]) was -16.6%; in assay [5] (setting [7]), -68.9%.

In the case of `COC(=O)[C@]1(C)CCC[C@]2(C)c3ccc(C(C)C)cc3C(=O)CC12` (some centres undefined), in assay [1], the Potency is 25.1 µM (active). Further, the Potency entry in assay [2], in assay [3] and in assay [4] was “inactive” in each case. Moreover, in assay [5], the activity change, negative = inhibition was 1.78% (inactive). Moreover, the figures for the max response in assay [5] (setting [6]) and in assay [5] (setting [7]) were 15.8% and 18.5%, respectively.

`COc1ccccc1-c1cc(=O)c2cccc(OC)c2o1`: the Potency in assay [1] was 20 µM (active). In addition, the Potency result in assay [2], in assay [3] and in assay [4] was “inactive” throughout. For the same compound, the activity change, negative = inhibition in assay [5] is 6.98% (inactive). The max response came to 13.5% in assay [5] (setting [6]) and 23.2% in assay [5] (setting [7]).

As to `C/C=C(\C)C(=O)OC1c2c(ccc3ccc(=O)oc23)OC(C)(C)C1OC(C)=O` (centres undefined), in assay [1], the Potency was 25.1 µM (active). For the same compound, the Potency entry in assay [2], in assay [3] and in assay [4] was “inactive” throughout. Besides, the activity change, negative = inhibition in assay [5] was -20.9% (inactive). Also, the max response was -0.795% in assay [5] (setting [6]) and -21.2% in assay [5] (setting [7]).

With `O=C(/C=C/c1ccc(O)cc1)c1ccccc1O`, the Potency in assay [1] was 1.58 µM (active). Moreover, the Potency entry in assay [2], in assay [3] and in assay [4] was “inactive” each time. Besides, the activity change, negative = inhibition in assay [5] is -18.4% (inactive). Also, the max response was 5.42% in assay [5] (setting [6]) and -11.8% in assay [5] (setting [7]).

Regarding `CSC(N)=NCCCC(N)C(=O)O` (centres undefined), the Potency entry in assay [1], in assay [3] and in assay [4] was “inactive” throughout. In addition, the activity change, negative = inhibition in assay [5] was 1.56% (inactive). Besides, the values for the max response in assay [5] (setting [6]) and in assay [5] (setting [7]) were 5.01% and 8.49%, respectively.

Take `CC(CCC(=O)O)C1CCC2C3CC[C@H]4CC(O)CC[C@@]4(C)C3C=C[C@]12C` (some centres undefined): the Potency entry in assay [1], in assay [3] and in assay [4] was “inactive” in each case. The activity change, negative = inhibition in assay [5] is 5.52% (inactive). The results for the max response in assay [5] (setting [6]) and in assay [5] (setting [7]) were 9.1% and 18.3%, respectively.

With `COc1ccc(-c2cc(=O)c3c(O)c(OC)c(O[C@@H]4OC(COC5OC(C)C(O)C(O)[C@@H]5O)C(O)C(O)C4O)cc3o2)cc1` (some centres undefined), the Potency entry in assay [1], in assay [3] and in assay [4] was “inactive” throughout. For the same compound, the activity change, negative = inhibition in assay [5] is 4.35% (inactive). For the same compound, the figures for the max response in assay [5] (setting [6]) and in assay [5] (setting [7]) were 13.3% and 15.5%, respectively.

`C/C=C(/C)C(=O)OC1C(OC(C)=O)[C@@]2(CO)C(O)C[C@@]3(C)C(=CCC4[C@@]5(C)CCC(OC6OC(C(=O)O)[C@@H](O[C@@H]7OC(CO)C(O)C(O)C7O)C(O)[C@H]6O[C@@H]6OC(CO)C(O)C(O)C6O)[C@](C)(CO)C5CC[C@@]43C)C2CC1(C)C` (some centres undefined): the Potency entry in assay [1], in assay [3] and in assay [4] was “inactive” in each case. The activity change, negative = inhibition in assay [5] was 9.44% (inactive). Also, the max response in assay [5] (setting [6]) is 18%; in assay [5] (setting [7]), 28.7%.

Regarding `CCCCCCCC/C=C/CCCCCCCCOP(=O)([O-])OCC[N+](C)(C)C`, the Potency result in assay [1], in assay [3] and in assay [4] was “inactive” throughout. The activity change, negative = inhibition in assay [5] was 12.8% (inactive). Besides, the max response in assay [5] (setting [6]) was found to be 12.4%; in assay [5] (setting [7]) it was 28.9%.

Consider `COc1ccc2c(c1)OC/C(=C\c1ccc(OC)c(O)c1)C2=O`, for which, in assay [1], the Potency was 10 µM (active). The Potency entry in assay [3] and in assay [4] was “inactive” in each case. Besides, the activity change, negative = inhibition in assay [5] was -9.54% (inactive). Moreover, the figures for the max response in assay [5] (setting [6]) and in assay [5] (setting [7]) were 2.46% and -8.22%, respectively.

For `CC1=C(/C=C/C(C)=C/C=C/C(C)=C/C=C/C=C(C)/C=C/C=C(C)/C=C/C(=O)[C@]2(C)CC(O)CC2(C)C)C(C)(C)CC(O)C1` (some centres undefined), the Potency entry in assay [1], in assay [3] and in assay [4] was “inactive” each time. Also, the activity change, negative = inhibition in assay [5] is 7.14% (inactive). For the same compound, the max response was found to be 11.8% in assay [5] (setting [6]) and 22.4% in assay [5] (setting [7]).

`CC1OC(n2cc(F)c(=O)[nH]c2=O)C(O)C1O` (centres undefined): the Potency result in assay [1], in assay [3] and in assay [4] was “inactive” in each case. Also, the activity change, negative = inhibition in assay [5] was 5.38% (inactive). Besides, the values for the max response in assay [5] (setting [6]) and in assay [5] (setting [7]) were 14% and 19.9%, respectively.

For `CC(=O)C1CCC2C3CCC4=CC(=O)CC[C@@]4(C)C3CC[C@]12C` (some centres undefined), the Potency entry in assay [1], in assay [3] and in assay [4] was “inactive” in each case. Also, the activity change, negative = inhibition in assay [5] is 4.88% (inactive). The max response is 4.44% in assay [5] (setting [6]) and 13.5% in assay [5] (setting [7]).

In the case of `COc1c(C(C)C)oc2cc3oc(=O)ccc3cc12`, the Potency entry in assay [1], in assay [3] and in assay [4] was “inactive” throughout. In addition, the activity change, negative = inhibition in assay [5] was 5.54% (inactive). The values for the max response in assay [5] (setting [6]) and in assay [5] (setting [7]) were 15.7% and 22.2%, respectively.

For `C=CC1=C(C)/C(=C/c2[nH]c(Cc3[nH]c(/C=C4\NC(=O)C(C)=C4C=C)c(C)c3CCC(=O)O)c(CCC(=O)O)c2C)NC1=O`, the Potency result in assay [1], in assay [3] and in assay [4] was “inactive” throughout. Further, in assay [5], the activity change, negative = inhibition is -0.375% (inactive). Also, the max response was found to be 3.69% in assay [5] (setting [6]) and 3.49% in assay [5] (setting [7]).

Consider `COc1ccc(-c2coc3cc(O)ccc3c2=O)c(O)c1O`, for which the Potency result in assay [1], in assay [3] and in assay [4] was “inactive” each time. The activity change, negative = inhibition in assay [5] was 8.68% (inactive). The max response in assay [5] (setting [6]) was -1.1%; in assay [5] (setting [7]), 7.57%.

`CCOc1cccc(C(=O)c2ccc(O)c(O)c2O)c1`: the Potency entry in assay [1], in assay [3] and in assay [4] was “inactive” each time. Besides, the activity change, negative = inhibition in assay [5] was 3.56% (inactive). Besides, the values for the max response in assay [5] (setting [6]) and in assay [5] (setting [7]) were 9.44% and -1.04%, respectively.

For `CC1O[C@@H](O[C@H]2C(Oc3cc(O)c4c(=O)cc(-c5ccc(O)cc5)oc4c3)OC(CO)C(O)C2O)C(O)C(O)C1O` (some centres undefined), the Potency entry in assay [1], in assay [3] and in assay [4] was “inactive” in each case. For the same compound, in assay [5], the activity change, negative = inhibition was 4.65% (inactive). The figures for the max response in assay [5] (setting [6]) and in assay [5] (setting [7]) were 16.6% and 23.3%, respectively.

For `C=CCCCCCCCCCCCC(O)CC(O)CO` (centres undefined) (tested in a mixture with another compound), the Potency entry in assay [1], in assay [3] and in assay [4] was “inactive” throughout. Also, the activity change, negative = inhibition in assay [5] is 11.1% (inactive). In addition, the max response worked out at 1.75% in assay [5] (setting [6]) and 15.4% in assay [5] (setting [7]).

As to `COC(=O)c1cc(=O)c(O)c2c(O)c(O)ccc2c1`, the Potency result in assay [1], in assay [3] and in assay [4] was “inactive” each time. The activity change, negative = inhibition in assay [5] was -1% (inactive). Also, the max response was -7.53% in assay [5] (setting [6]) and -9.52% in assay [5] (setting [7]).

Consider `COc1ccc(C(=O)/C=C/c2ccccc2)cc1`, for which the Potency result in assay [1], in assay [3] and in assay [4] was “inactive” throughout. The activity change, negative = inhibition in assay [5] is 8.41% (inactive). The max response is -9.97% in assay [5] (setting [6]) and -1.31% in assay [5] (setting [7]).
